Assay [1] is described as follows: Cell Viability - HepG2 (AID 433; calls by dose curve;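 also: potency is read from the fitted curve at half-maximal effect; potency for ATP loss meaning cytotoxicity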). Particulars: qHTS. In a few lines: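 ATP luminescence (CellTiter-Glo) after 40 h compound exposure, 37 °C, HepG2, 1500 cells/well, complete medium. Normalized: DMSO = basal, 100 uM tamoxifen = 100% inhibition. AC50 via standard Hill equation.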
Background: qHTS replaces the single test concentration by a dilution series.

Assay [2] can be described thus: Cell Viability - MRC5 (AID 434; calls by dose curve;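 also: potency is read from the fitted curve at half-maximal effect; potency reflects cytotoxicity seen as loss of intracellular ATP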). Conditions: MRC5 lung fibroblast viability, qHTS. In a few lines: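 MRC5 normal human lung fibroblasts, 1500 cells/well, exposed to compound for 40 hr at 37 C. Cellular ATP was read by CellTiter-Glo luminescence; data normalized to DMSO and 100 uM tamoxifen, with AC50 from Hill fits.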
Assay [3] is described as follows: Cellular Toxicity (caspase-3) H-4-II-E (AID 663).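 Also: cells exposed to compound for 16 hr before readout; 0% = DMSO basal and 100% = 100 µM tamoxifen.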 Conditions: H-4-II-E rat hepatoma; Potency: caspase-3 activation; series mostly up to 92.2 µM. A digest of the protocol:
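Rat hepatoma H-4-II-E cells (1500/well) plated 5 hr, then exposed to compound titrations for 16 hr at 37 °C. Caspase-Glo 3/7 luminescence read after 20 min at RT; data normalized to DMSO and 100 uM tamoxifen, AC50 from Hill fits.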

The nature of assay [4]: Cellular Toxicity (caspase-3) Renal Proximal Tubule (AID 667).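 Also: cells exposed to compound for 16 hours at 37 °C before detection; 0% = DMSO basal and 100% = 10 µM staurosporine.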 Conditions: renal proximal tubule cells; series mostly up to 91.7 µM. In a few lines: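 Luminescent caspase 3/7 signal from peptide-aminoluciferin cleavage measures apoptosis in freshly isolated rat kidney proximal tubule cells after 16 h compound exposure. Concentration-response data are normalized to DMSO and 10 uM staurosporine, and AC50 values come from Hill equation fits.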

The target in assay [5] is Cytochrome P450 3A4 (Homo sapiens) (UniProt P08684). Kind of assay: qHTS Assay for Inhibitors and Substrates of Cytochrome P450 3A4 (AID 884). Also: % is scaled to controls: 0 for no effect and ±100 for the full control effect; nearly all actives have a fitted effect of over 50% in size. Conditions: recombinant CYP3A4, Luciferin-PPXE luminescence; series mostly up to 57.1 µM. A digest of the protocol: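 20 nM human CYP3A4 with 25 uM Luciferin-PPXE (at KM) in 200 mM KPO4, preincubated 10 min with compound; NADPH regeneration started a 60 min RT reaction. Luciferin detected by luminescence, normalized to 57 uM ketoconazole as full inhibition.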

The nature of assay [6]: MultiTox-Fluor Cytotoxicity Assay - LYMP1-002 - Dead Cells (AID 960).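 Also: 0% = DMSO and 100% = tetraoctylammonium bromide; nearly all actives have a fitted effect of over 60% in size.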 Conditions: LYMP1-002 lymphoblastoid cells, dead-cell protease fluorescence; series mostly up to 46.1 µM. In a few lines: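 Human lymphoblastoid cells (LYMP1-002), 2500/well in complete medium, were exposed to compounds for 16 hr at 37 C. Dead-cell protease activity was read as bis-AAF-R110 fluorescence (Ex/Em 485/520), normalized to DMSO and 15 uM tetraoctylammonium bromide; AC50 from Hill fits.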

Assay [7] in a line: MultiTox-Fluor Cytotoxicity Assay - LYMP1-003 - Live Cells (AID 962).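 Also: 0% = DMSO only and full loss = 92 µM tetraoctylammonium bromide; cytotoxic hits lower the live-cell protease signal.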 Particulars: LYMP1-003 lymphoblastoid cells, MultiTox-Fluor live-cell protease fluorescence; series mostly up to 92.2 µM. A digest of the protocol: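 LYMP1-003 human lymphoblastoid cells (2500/well) in complete medium were preincubated 5 hr at 37 C, then exposed to compounds for 16 hr at 37 C. Live-cell protease cleavage of GF-AFC read by fluorescence (Ex/Em 405/510); AC50 from Hill fits.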

Assay [8] in a line: Cell Viability - LYMP2-003 (AID 965).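 Also: cells exposed to compounds for 24 h before reading; 0% = DMSO only and full effect = 92 µM tetraoctylammonium bromide; nearly all actives have a fitted effect of over 50% in size.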 Particulars: LYMP2-003 lymphoblastoid cell viability; series mostly up to 92.2 µM. A digest of the protocol:
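CellTiter-Glo luminescence (cellular ATP) after 24 h compound exposure at 37 C in complete medium; 2500 cells/well, 5 h settling beforehand. Concentration-response fitted to standard Hill equation for AC50. Tetraoctylammonium bromide served as positive control.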

Assay [9] in a line: Cell Viability - LYMP2-005 (AID 967). Also: potency is read from the fitted curve at half-maximal effect. Particulars: LYMP2-005 lymphoblastoid cell viability; series mostly up to 92.2 µM. A digest of the protocol:
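Steps: seed 2500 LYMP2-005 cells/well, incubate 5 h at 37 C, add compound, incubate 24 h at 37 C, add CellTiter-Glo, wait 30 min at RT, read luminescence. Concentration-response data fitted to Hill equation for AC50.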

Assay [10] is described as follows: Cell Viability - LYMP2-015 (AID 971).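 Also: 0% = DMSO only and full effect = 92 µM tetraoctylammonium bromide; nearly all actives have a fitted effect of over 55% in size.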 Conditions: LYMP2-015 lymphoblastoid cell viability; series mostly up to 92.2 µM. In a few lines: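 Human lymphoblastoid cells (2500/well) in complete medium were preincubated 5 hr at 37 C, then compound-treated 24 hr at 37 C. Intracellular ATP was read by CellTiter-Glo luminescence after 30 min at room temperature; AC50 came from Hill-equation concentration-response fits.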

Assay [11] is described as follows: Cell Viability - LYMP2-017 (AID 972). Also: % is scaled to controls: 0 for no effect and ±100 for the full control effect; nearly all actives have a fitted effect of over 55% in size. Particulars: LYMP2-017 lymphoblastoid cell viability; series mostly up to 92.2 µM. A digest of the protocol:
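Human lymphoblastoid cells (2500/well) were seeded in complete medium, held 5 hr at 37 C, then exposed to compounds for 24 hr at 37 C. Intracellular ATP was read by CellTiter-Glo luminescence after 30 min at room temperature, with AC50 values from Hill-equation fits.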

A short description of assay [12]: Cell Viability - LYMP2-007 (AID 979).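 Also: cells exposed to compound for 24 h before reading; 0% = DMSO only and the negative end = 92 µM tetraoctylammonium bromide; nearly all actives have a fitted effect of over 60% in size.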 Conditions: LYMP2-007 lymphoblastoid cell viability; series mostly up to 92.2 µM. In a few lines: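 Human lymphoblastoid cells (2500/well) were plated in complete medium, incubated 5 hr at 37 C, then exposed to compounds for 24 hr at 37 C. Intracellular ATP was read by CellTiter-Glo luminescence after 30 min at room temperature; AC50 from Hill fits.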

Assay [13] is described as follows: Cell Viability - LYMP2-014 (AID 983).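 Also: plate controls were DMSO only for no effect and 92 µM tetraoctylammonium bromide for full effect; nearly all actives have a fitted effect of over 50% in size.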 Conditions: LYMP2-014 lymphoblastoid cells, viability qHTS; series mostly up to 92.2 µM. In a few lines: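 Human lymphoblastoid cells (2500/well) were pre-incubated 5 hr at 37 C, then exposed to compounds in complete medium for 24 hr at 37 C. Intracellular ATP was read by CellTiter-Glo luminescence after 30 min at room temperature; AC50 from Hill fits.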

Assay [14] can be described thus: Cell Viability - LYMP2-024 (AID 988).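 Also: plate controls were DMSO only for no effect and 92 µM tetraoctylammonium bromide for full effect; nearly all actives have a fitted effect of over 60% in size.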 Particulars: LYMP2-024 lymphoblastoid cell viability; series mostly up to 92.2 µM. A digest of the protocol:
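Human lymphoblastoid cells (2500/well) in complete medium were preincubated 5 hr at 37 C, then exposed to compounds for 24 hr at 37 C. Intracellular ATP was read by CellTiter-Glo luminescence; AC50 from Hill-equation fits of concentration-response data.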

A short description of assay [15]: Cell Viability - LYMP1-002 - Assay at 40 hr (AID 994).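 Also: 0% = DMSO only and full inhibition = 92 µM tetraoctylammonium bromide; nearly all actives have a fitted effect of over 60% in size.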 Particulars: LYMP1-002 lymphoblastoid cell viability; series mostly up to 92.2 µM. A digest of the protocol:
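Human lymphoblastoid cells, 2500/well in complete medium, were preincubated 5 hr at 37 C, then exposed to compounds for 40 hr at 37 C. Intracellular ATP was read by CellTiter-Glo luminescence after 30 min at room temperature; AC50 from Hill-equation fits.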

Assay [16] is described as follows: qHTS assay for small molecule activators of the p53 signaling pathway (AID 651743; active = well fitted activation curve with a large enough effect in the signal ratio, not every such curve was filed as active; the % refers to the signal ratio; also: % of control where 0% means no effect). Particulars: HCT-116 p53RE-bla, beta-lactamase FRET ratio, 16 h; activation: stronger effect = higher value. In a few lines: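 HCT-116 p53RE-bla, 4,000 cells/well; 5 h settle; cpd/DMSO 16 h, 37 C; LiveBLAzer B/G 2 h RT; fluorescence intensity.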
Assay [17] deals with Tumor necrosis factor (Homo sapiens) (UniProt P01375). In words: qHTS assay to identify small molecules that stimulate Tumor Necrosis Factor-alpha (TNF-alpha) secretion (AID 651757; active = well fitted curve in the direction sought with a large enough effect in the signal ratio; the % refers to the signal ratio; also: 0% is about no effect). Particulars: Human cells, HTRF 665/615 ratio; series mostly up to 92.2 µM. A digest of the protocol:
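THP-1 cells were exposed to compounds for 17 hrs at 37 C, after which secreted TNF-alpha was measured by homogeneous HTRF (TR-FRET) using cryptate- and XL665-labeled anti-TNF-alpha antibodies, read after 3 hr at room temperature.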

A short description of assay [18]: qHTS assay for small molecule antagonists of the retinoid-related orphan receptor gamma (ROR-gamma) signaling pathway - cell viability counter screen (AID 720652; active = well fitted curve in the direction sought with a large enough effect in the repeat runs; an effect the other way counts as inactive or inconclusive;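 also: CHO reporter cells with doxycycline-induced ROR-gamma expression; compound exposure lasted 16 hr before ATP read; % is scaled to controls: 0 for no effect and ±100 for the full control effect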). Particulars: RORgamma reporter cell line viability counter screen; series mostly up to 92.2 µM. A digest of the protocol:
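Counter screen in CHO cells carrying TET-inducible ROR-gamma and an ROR response element-luciferase reporter; cells plated 5 hr, compound pinned, doxycycline added, then 16 hr at 37 C. Viability read as intracellular ATP by CellTiter-Glo luminescence.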

The nature of assay [19]: qHTS assay for cell viability of HEK293 cells (AID 743288). Also: % is scaled to controls: 0 for no effect and ±100 for the full control effect; nearly all actives have a fitted effect of over 50% in size. Particulars: ATP luminescence (CellTiter-Glo), 18 h, stronger effect = lower value. A digest of the protocol:
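Environmental chemicals tested in qHTS format against parental HEK293 cells; 18 h treatment, 37 C; read-out ATP luminescence (CellTiter-Glo), 30 min RT development.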

Assay [20] can be described thus: Cell Viability - LYMP2-016 (AID 984). Also: % is scaled to controls: 0 for no effect and ±100 for the full control effect; nearly all actives have a fitted effect of over 55% in size. Conditions: LYMP2-016 lymphoblastoid cell viability, qHTS; series mostly up to 92.2 µM. A digest of the protocol: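 qHTS, 1536-well: 2500 LYMP2-016 cells/well, 5 hr 37 C, compound added, 24 hr 37 C, CellTiter-Glo 30 min RT, luminescence. Tetraoctylammonium bromide positive control. AC50 via Hill fit.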

A number with no mark means an inactive call. Inconclusive results are not listed. Activity calls are given as the source filed them. Unless noted, calls follow the shape of the dose curve; as a rule, active = well fitted curve in the direction sought with a large enough effect; inconclusive = small, poorly fitted or top-dose-only effect, or another doubt; inactive = no such curve, though single readings can be large; an effect the other way counts as inactive or inconclusive. A value given as a limit tells only on which side of the number the result lay.

Chain of Tumor necrosis factor (Homo sapiens) (P01375 whole entry, looked up): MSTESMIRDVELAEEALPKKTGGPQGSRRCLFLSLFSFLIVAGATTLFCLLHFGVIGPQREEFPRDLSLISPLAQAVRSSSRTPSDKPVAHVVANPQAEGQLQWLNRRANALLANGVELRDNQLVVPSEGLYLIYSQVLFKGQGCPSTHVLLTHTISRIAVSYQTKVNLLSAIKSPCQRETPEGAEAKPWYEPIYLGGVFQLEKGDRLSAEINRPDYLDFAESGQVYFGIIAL
Chain of Cytochrome P450 3A4 (Homo sapiens) (P08684 whole entry, looked up): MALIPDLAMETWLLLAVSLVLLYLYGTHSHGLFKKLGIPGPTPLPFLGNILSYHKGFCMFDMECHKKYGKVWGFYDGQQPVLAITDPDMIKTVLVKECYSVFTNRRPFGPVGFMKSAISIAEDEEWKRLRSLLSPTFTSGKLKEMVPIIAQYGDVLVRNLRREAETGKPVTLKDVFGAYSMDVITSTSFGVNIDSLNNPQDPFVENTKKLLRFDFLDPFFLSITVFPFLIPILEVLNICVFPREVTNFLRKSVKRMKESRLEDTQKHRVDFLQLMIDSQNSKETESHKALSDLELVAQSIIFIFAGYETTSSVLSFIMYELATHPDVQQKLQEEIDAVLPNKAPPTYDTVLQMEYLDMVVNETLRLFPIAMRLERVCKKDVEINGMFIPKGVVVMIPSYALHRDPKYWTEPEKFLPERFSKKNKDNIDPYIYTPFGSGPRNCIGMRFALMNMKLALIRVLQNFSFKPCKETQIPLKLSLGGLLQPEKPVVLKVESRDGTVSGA

On to `[N-]=[N+]=[N-]`, for which the Potency in assay [1] is greater than 92 µM; in assay [2] it was greater than 92 µM; in assay [9], 2.51 µM (active). For the same compound, the Potency entry in [3], in [5], in [6], in assay [8], in assay [10] and in assay [11] was “inactive” each time. For the same compound, the Potency result in assay [12], in assay [13], in assay [14], in assay [15] and in assay [18] was “inactive” throughout. The result in [4], in [7] and in assay [17] was inactive. In addition, the activation in assay [16] was -1.87%. For the same compound, the max response in [19] was 0.516%.
For the compound `O=C(O)C(Br)Br`, the Potency in assay [2] was greater than 92 µM. The Potency entry in assay [3], in assay [5], in [6], in assay [8], in [10] and in assay [11] was “inactive” in each case. Besides, the Potency result in assay [12], in assay [13], in assay [14], in [15] and in [18] was “inactive” each time. Also, the compound was called inactive in assay [4], in assay [7] and in assay [17]. Also, in assay [16], the activation was 6.12%. In addition, the max response in assay [19] was -1.04%.
For `ClP(Cl)(Cl)(Cl)Cl`, the Potency in assay [1] and in [2] was greater than 92 µM in each case. For the same compound, the Potency entry in assay [3], in [5], in assay [6], in [8], in assay [9] and in assay [10] was “inactive” throughout. The Potency entry in [11], in assay [12], in assay [13], in assay [20], in assay [14] and in assay [15] was “inactive” each time. For the same compound, the Potency result in assay [18] is “inactive”. For the same compound, the result in assay [4], in [7] and in assay [17] was inactive. For the same compound, in assay [16], the activation was -1.29%. Further, in assay [19], the max response was -14.3%.
As for `CCCCC(CC)COC(=O)c1ccc(C(=O)OCC(CC)CCCC)c(C(=O)OCC(CC)CCCC)c1` (stereo unspecified), the Potency in assay [1] is greater than 92 µM. Besides, the Potency entry in assay [3], in assay [5], in assay [6], in assay [8], in [9] and in [11] was “inactive” each time. For the same compound, the Potency entry in [12], in assay [20], in assay [15] and in [18] was “inactive” in each case. For the same compound, the compound was called inactive in assay [4], in assay [7] and in assay [17]. Besides, the activation in [16] is -1.5%. For the same compound, the max response in assay [19] is -4.51%.
In the case of `O=[N+]([O-])c1ccccc1CCl`, the Potency in assay [1] and in assay [2] was greater than 92 µM throughout. In addition, the compound was called inactive in assay [4], in assay [7] and in [17]. Besides, the Potency entry in assay [5], in assay [6], in [8], in assay [9], in [13] and in assay [14] was “inactive” each time. Moreover, the Potency result in assay [15] is “inactive”. The activation in assay [16] is -1.05%. Also, the max response in assay [19] is 2.01%.
